PubChem BioAssay AID794 (The Scripps Research Institute Molecular Screening Center, 2007)
Some of the results follow. Unmarked numbers belong to inactive results. Calls of active or inactive are those of the source. Cut-off read from the data, not from the text of the source: active = inhibition above about 19%; inactive = the rest.

biological target: Focal adhesion kinase 1 (Homo sapiens) (UniProt Q05397); assay: FAK kinase inhibitors, retest, confirmation, biochemical (AID 794); conditions: FAK kinase biochemical inhibition assay; at 7 µM; active compounds read high
Sequence (Q05397 whole entry, looked up): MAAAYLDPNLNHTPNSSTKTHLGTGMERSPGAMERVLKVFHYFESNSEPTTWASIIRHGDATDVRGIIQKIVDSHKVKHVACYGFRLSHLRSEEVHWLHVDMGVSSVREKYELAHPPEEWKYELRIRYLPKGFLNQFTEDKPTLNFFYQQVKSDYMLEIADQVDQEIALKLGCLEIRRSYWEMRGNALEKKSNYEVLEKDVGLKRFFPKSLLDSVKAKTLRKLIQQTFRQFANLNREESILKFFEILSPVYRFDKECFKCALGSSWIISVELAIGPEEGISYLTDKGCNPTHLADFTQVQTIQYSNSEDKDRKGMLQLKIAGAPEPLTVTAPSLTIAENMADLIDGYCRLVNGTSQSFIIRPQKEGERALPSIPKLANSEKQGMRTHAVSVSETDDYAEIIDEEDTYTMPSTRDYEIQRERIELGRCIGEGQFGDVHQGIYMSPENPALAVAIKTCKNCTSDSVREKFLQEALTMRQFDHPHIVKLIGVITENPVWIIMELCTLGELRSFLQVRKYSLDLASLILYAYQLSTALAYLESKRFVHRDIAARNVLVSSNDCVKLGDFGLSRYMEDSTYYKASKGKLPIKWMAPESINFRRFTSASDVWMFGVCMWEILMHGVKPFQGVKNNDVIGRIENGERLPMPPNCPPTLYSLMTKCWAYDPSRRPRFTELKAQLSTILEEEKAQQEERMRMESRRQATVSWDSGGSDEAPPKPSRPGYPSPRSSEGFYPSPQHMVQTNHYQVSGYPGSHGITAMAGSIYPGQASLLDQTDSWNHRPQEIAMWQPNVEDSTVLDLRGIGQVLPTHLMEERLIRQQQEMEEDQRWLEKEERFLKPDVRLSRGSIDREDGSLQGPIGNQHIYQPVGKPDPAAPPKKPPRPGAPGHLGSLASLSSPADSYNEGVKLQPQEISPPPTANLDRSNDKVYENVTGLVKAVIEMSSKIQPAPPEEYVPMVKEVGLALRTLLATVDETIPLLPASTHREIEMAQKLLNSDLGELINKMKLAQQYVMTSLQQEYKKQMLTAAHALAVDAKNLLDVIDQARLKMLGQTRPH

Row | Compound | inhibition
1 | COc1ccc(NC(=O)ON=C2c3ccccc3-c3ccccc32)cc1 | 6.77%
2 | Cc1ccc(-c2nn(C(C)(C)C)c3ncnc(N)c23)cc1 | 15.6%
3 | COCCn1c(C)cc(C(=O)CSc2ncnc3sc4c(c23)CCC4)c1C | 4.05%
4 | O=[N+]([O-])c1ccc(Oc2ccc(F)cc2Br)c2ccncc12 | 6.15%
5 | Oc1ccccc1/C=N/n1c(-c2cccs2)n[nH]c1=S | 8.74%
6 | Cc1ccc(-n2nc3ccc(NC(=O)/C=C/c4ccco4)cc3n2)cc1C | 5.82%
7 | COC(=O)c1c(NC(=O)CSc2nncs2)sc2c1CCCCC2 | 10.8%
8 | O=C(Nc1ccc(-n2ccnc2P(=O)(O)c2ccccc2)cc1)c1ccccc1Br | 16.2%
9 | Cn1cccc1C(=O)Nc1nccs1 | 7.79%
10 | CCCOc1ccc(NC(=O)C2CCCNC2=O)cc1 (stereo not given) | -2.48%
11 | CCN(CC)S(=O)(=O)c1ccc2c3c(cccc13)C(=O)S2 | 14.7%
12 | CCN(CC)S(=O)(=O)c1cc([N+](=O)[O-])ccc1NNC(=O)Nc1ccccc1 | 19.2% (active)
13 | Fc1ccc(-c2ccc(-c3nn4c(-c5ccco5)nnc4s3)o2)cc1 | 5.37%
14 | COc1cc(N=Cc2c(O)[nH]c3ccccc23)cc(OC)c1OC | 56.3% (active)
15 | Cn1c(CCN2CCCCCC2)nc2cc(NC(=O)Nc3ccccc3)ccc21 | 7.82%
16 | Cc1cccn2c(=O)c3cc(C(=O)N4COCC4(C)C)n(C)c3nc12 | 6.3%
17 | Cc1cc2cc3c(N)[nH]nc3nc2cc1C | 20.5% (active)
18 | Nc1c(-c2ccc(F)cc2)cnc2ncnn12 | -3.73%
19 | CCc1ccccc1NC(=O)CSc1nnc([C@@H](NC(=O)OC(C)(C)C)C(C)CC)o1 (stereo not given in full) | -1.72%
20 | CCc1ccc2nc3sc(C(=O)Nc4nnc(CC)s4)c(N)c3cc2c1 | 16.1%
21 | O=[N+]([O-])c1ccc(C=Nc2ccc(Cl)cc2Cl)s1 | 2.19%
22 | CC(=O)c1ccc(Cc2ncc(C(F)(F)F)cc2Cl)s1 | -0.34%
23 | Clc1ccccc1CSc1nnc(-c2ccco2)c(-c2ccco2)n1 | 8.81%
24 | CC(=NCc1ccco1)C1=C(O)c2ccccc2C1=O | 15.2%
25 | Cc1cc(NC(=O)c2cnn3cccnc23)n(-c2ccccc2)n1 | 13.6%
